Source: PubChem (National Center for Advancing Translational Sciences (NCATS))
FLuc modulator – qHTS profiling assay for firefly luciferase inhibitor/activator using purifed enzyme and Km concentrations of substrates (counterscreen for miR-21 project). Luciferin 4-monooxygenase (Photinus pyralis), P08659. purified FLuc, Km substrates, luminescence inhibition. Potency, µM (series often up to 57.5 µM), usual class: inhibitors. 6.9% of 360,000 active; further: nearly all actives have a fitted effect of over 55% in size
Target sequence (P08659 whole entry, looked up): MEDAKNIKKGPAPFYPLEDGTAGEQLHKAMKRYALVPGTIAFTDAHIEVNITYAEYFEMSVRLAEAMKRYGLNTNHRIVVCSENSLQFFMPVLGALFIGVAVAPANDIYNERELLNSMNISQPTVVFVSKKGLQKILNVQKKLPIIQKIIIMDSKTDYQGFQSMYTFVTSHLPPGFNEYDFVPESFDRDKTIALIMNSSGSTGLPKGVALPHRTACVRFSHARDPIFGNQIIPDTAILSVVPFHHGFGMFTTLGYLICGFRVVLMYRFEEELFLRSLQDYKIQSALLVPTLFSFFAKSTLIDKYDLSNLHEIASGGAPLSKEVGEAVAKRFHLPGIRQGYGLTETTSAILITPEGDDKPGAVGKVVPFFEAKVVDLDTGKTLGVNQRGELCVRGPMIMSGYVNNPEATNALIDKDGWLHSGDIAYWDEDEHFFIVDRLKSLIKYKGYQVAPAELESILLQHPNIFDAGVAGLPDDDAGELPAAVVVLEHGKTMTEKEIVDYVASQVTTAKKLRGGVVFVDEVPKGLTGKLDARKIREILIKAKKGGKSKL
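Biochemical qHTS of compounds, final roughly 60 µM downward over six points, against 10 nM purified firefly luciferase using Km concentrations of substrates (10 uM D-luciferin, 10 uM ATP) in Tris acetate pH 7.5 buffer; luminescence output.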
ELG1 DNA repair – qHTS screen for small molecules that inhibit ELG1-dependent DNA repair in human embryonic kidney (HEK293T) cells expressing luciferase-tagged ELG1; 2.3% of 330,000 active; HEK293T ELG1-luciferase reporter, luminescence, 16 h; DNA damage induced by 5-fluorouridine; Potency, µM (titrated, usually from 46.1 µM), hits mostly inhibitors; further: nearly all actives have a fitted effect of over 55% in size
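HEK293T cells expressing luciferase-tagged ELG1 (2,000/well) received 5-Fluorouridine plus compound or DMSO for 16 hr at 37 °C. Luciferase was read by ONE-Glo luminescence after 30 min at room temperature.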
SMN2 splice up – qHTS Assay for Enhancers of SMN2 Splice Variant Expression; HEK293 SMN2-luciferase splicing reporter, luminescence, 30-36 h; Potency, µM (series often up to 46.1 µM), usual class: activators; 2.8% of 210,000 active; AID 1458, 2008; further: nearly all actives have a fitted effect of over 55% in size
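HEK293 cells carry an SMN2 […]–luciferase reporter in which exon 7 inclusion puts luciferase in frame. Cells were plated 10-12 h before compound addition, then incubated 30-36 h at 37C. ONE-Glo luminescence was read; sodium butyrate at 4.5 mM final served as control.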
Rab9 promoter act – qHTS Assay for Rab9 Promoter Activators | Huh7 Rab9 promoter-luciferase reporter, luminescence, 24 h | Potency, µM (series often up to 9.22 µM), usual class: activators | 2.8% of 320,000 active | AID 485297, 2010; further: nearly all actives have a fitted effect of over 60% in size
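Rab9 promoter-driven luciferase in stably transfected Huh7 cells; 1500 cells/well rested 2 h, exposed to compound in DMSO for 24 h at 37 °C, 5% CO2. Luminescence read 10 min after adding luciferase reagent at ambient temperature.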
NPC1 prom act – qHTS Assay for NPC1 Promoter Activators; Huh7 NPC1 promoter luciferase reporter, 24 h; Potency, µM (titrated, usually from 9.22 µM), most hits filed as activators; 2.4% of 320,000 active; further: nearly all actives have a fitted effect of over 60% in size
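NPC1 promoter–luciferase Huh7 cells; 24 h compound; luminescence.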
ELG1 genotox – qHTS screen for small molecules that induce genotoxicity in human embryonic kidney (HEK293T) cells expressing luciferase-tagged ELG1. HEK293T ELG1-luciferase reporter, luminescence, 16 h. Potency, µM (top dose mostly 46 µM), actives largely listed as activators. 1.3% of 330,000 active. AID 504466, 2011; further: nearly all actives have a fitted effect of over 60% in size
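HEK293T cells expressing luciferase-tagged ELG1 were exposed to compound or DMSO vehicle for 16 hr at 37 °C and 5% CO2. Luciferase activity was then measured with ONE-Glo after 30 min at room temperature.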
Of the large screens only hits and unclear results are named; the others gave an inactive call. Compounds with a hit are over-represented: about 9.2% of the library has one in this group of screens. The call rests on the fitted dose curve; in most records, active means well fitted curve in the direction sought with a large enough effect; inconclusive means small, poorly fitted or top-dose-only effect, or another doubt; inactive means no such curve, though single readings can be large; an effect the other way counts as inactive or inconclusive.

O=C1C(=Cc2cccs2)C(=O)c2ccccc21	FLuc modulator 4.8µM
COc1ccccc1NC(=O)c1ccc(-c2ccccc2[N+](=O)[O-])o1	FLuc modulator 11µM, ELG1 DNA repair inconclusive, Rab9 promoter act inconclusive, NPC1 prom act inconclusive
O=C(CCNC(=O)c1ccccc1)NCCCc1ccccc1	none (no result: SMN2 splice up)
CC(=O)Nc1ccc(C(=O)COC(=O)c2ccco2)c(F)c1	FLuc modulator 13.5µM, ELG1 DNA repair inconclusive (no result: SMN2 splice up)
O=C(O)c1cc(N/N=C/c2cccs2)ccc1Cl	FLuc modulator 9.53µM, ELG1 DNA repair inconclusive, SMN2 splice up 11.2µM, Rab9 promoter act inconclusive, NPC1 prom act inconclusive, ELG1 genotox inconclusive
O=C(Nc1cccc(NC(=O)c2ccc(-c3ccc(Br)cc3)o2)c1)c1ccccc1	FLuc modulator 2.7µM, ELG1 DNA repair 18µM
Cc1ccsc1/C=N/Nc1nc(Cl)c(Cl)cc1Cl	FLuc modulator inconclusive, ELG1 DNA repair inconclusive, SMN2 splice up inconclusive
CC(C)CC(=O)N1CCC(O)(CS(=O)(=O)c2ccc(Cl)c(Cl)c2)CC1	none
COCc1cc(=O)n2[nH]c(-c3ccc(C)cc3)cc2n1	FLuc modulator 12µM, ELG1 DNA repair inconclusive, ELG1 genotox 15µM
O=C(NCc1ccccc1)c1cc2ccc(O)cc2oc1=O	FLuc modulator 12µM, ELG1 DNA repair inconclusive, Rab9 promoter act 3.16µM, NPC1 prom act inconclusive, ELG1 genotox inconclusive (no result: SMN2 splice up)
Cc1ccc(C(=O)O/N=C2\CCCc3ccccc32)cc1	FLuc modulator 0.17µM
O=C(c1ccc2c(c1)N(Cc1cccc(Cl)c1)C(=O)c1ccccc1S2=O)N1CCN(c2cccc(C(F)(F)F)c2)CC1 (stereo unspecified)	none (no result: ELG1 DNA repair, SMN2 splice up, Rab9 promoter act, NPC1 prom act, ELG1 genotox)
COC(=O)Cc1ccc(NC(=S)N2CCCC(CO)C2)cc1 (stereo unspecified)	FLuc modulator 0.85µM, ELG1 DNA repair inconclusive, Rab9 promoter act inconclusive, NPC1 prom act inconclusive, ELG1 genotox inconclusive (no result: SMN2 splice up)
COc1ccc(N2CCN(c3cc(C)c4ccc(O)cc4n3)CC2)cc1	none
CCOCCCn1c(=S)[nH]c2cc(C(=O)NCc3ccc(F)cc3)ccc2c1=O	none (no result: SMN2 splice up)
COc1ccccc1CN1CCCC2(CCN(C(=O)c3ccncc3)CC2)C1	none (no result: FLuc modulator, ELG1 DNA repair, Rab9 promoter act, NPC1 prom act, ELG1 genotox)
c1ccc2c(c1)ncn2-c1ccc(-c2ccnc(-c3ccncc3)n2)cc1	none
CC(C)(C)c1ccc(C(=O)O)c(C(=O)c2ccc(C(=O)O)cc2)c1	none (no result: SMN2 splice up)
COc1cccc(-c2nc3ccc(C(=O)N4CCCC(O)C4)cc3o2)c1 (stereo unspecified)	FLuc modulator 15µM, ELG1 DNA repair inconclusive, Rab9 promoter act 3.5µM, NPC1 prom act 4µM, ELG1 genotox inconclusive (no result: SMN2 splice up)
S=C(NCCc1ccccn1)NC1CCCCC1	FLuc modulator inconclusive, ELG1 DNA repair inconclusive, SMN2 splice up 11µM, Rab9 promoter act inconclusive, NPC1 prom act inconclusive, ELG1 genotox inconclusive
CCOC(=O)C1CCN(c2ccccc2CN2CCN(c3ccccc3OCC)CC2)CC1	ELG1 DNA repair 16µM (no result: SMN2 splice up)
CC(=O)Nc1cccc(NC(=O)c2ccccc2OCc2ccccc2)c1	ELG1 DNA repair inconclusive (no result: SMN2 splice up)
COCc1nn2c(N)c(-c3ccccc3)cnc2c1-c1ccccc1	FLuc modulator 0.85µM, Rab9 promoter act 2.8µM, NPC1 prom act 2.8µM, ELG1 genotox inconclusive (no result: SMN2 splice up)
O=C(Nc1ccc2c(c1)oc1ccccc12)c1cccnc1	FLuc modulator 6µM, ELG1 DNA repair inconclusive, Rab9 promoter act inconclusive, NPC1 prom act inconclusive
Cc1c(C(=O)Nc2cccnc2Cl)oc2ccccc12	FLuc modulator inconclusive, ELG1 DNA repair inconclusive, Rab9 promoter act 3.2µM, NPC1 prom act 2.5µM, ELG1 genotox inconclusive (no result: SMN2 splice up)
COc1ccc(N2CCN(C(=O)c3ccc(NS(=O)(=O)c4cccc(F)c4)cc3)CC2)cc1	FLuc modulator inconclusive
CCOc1cc(/C=N/NC(=O)c2ccc(NC(=O)C3CC3)cc2)ccc1O	FLuc modulator inconclusive (no result: SMN2 splice up)
O=C(CC1C(=O)NCCN1Cc1ccc(Cl)c(F)c1)NC1CCC1 (stereo unspecified)	none (no result: SMN2 splice up)
O=C(O)c1cccc(-c2ccc(/C=N/Nc3nn[nH]n3)o2)c1	FLuc modulator inconclusive, ELG1 DNA repair inconclusive
